# Values without a mark were called inactive. No rule for the calls is given here.
# System: Aerobactin synthetase IucA (Klebsiella pneumoniae hvKP1)
# Test: Biochemical IucA enzyme inhibition primary screen of the Spectrum library (AID 1346200);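 also: 100% = wells without compound and 0% = wells lacking enzyme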
# Conditions: malachite green pyrophosphate, A620, at 8 µM, hits give low values
row,SMILES,activity remaining [%]
1,CCC(CCC(C)C1CCC2C3CC=C4C[C@@H](OC(C)=O)CC[C@]4(C)C3CC[C@]12C)C(C)C (some centres not stated),114
2,CC(=O)O[C@H]1CC2CCC3C(CC[C@@]4(C)C3C[C@H]([N+]3(C)CCCCC3)[C@@H]4OC(C)=O)[C@@]2(C)C[C@@H]1[N+]1(C)CCCCC1 (some centres not stated),124
3,CC[C@@H]1OC(=O)C[C@@H](O)[C@H](C)[C@@H](O[C@@H]2O[C@H](C)[C@@H](O)[C@H](N(C)C)[C@H]2O)[C@@H](CCN2C[C@H](C)C[C@H](C)C2)C[C@@H](C)C(=O)/C=C/C(C)=C\[C@@H]1CO[C@@H]1O[C@H](C)[C@@H](O)[C@@H](OC)[C@H]1OC,112
4,CCOc1ccc2nc3cc(N)ccc3c(N)c2c1,96.1
5,c1ccc(-c2ccc(C(c3ccccc3)n3ccnc3)cc2)cc1 (configuration not stated),111
6,C[C@]12CCC3c4ccc(O)cc4CCC3C1CC[C@@H]2O (some centres not stated),125
7,CCCc1nc(C(C)(C)O)c(C(=O)OCc2oc(=O)oc2C)n1Cc1ccc(-c2ccccc2-c2nn[nH]n2)cc1,121
8,O=c1cc[nH]c(=S)[nH]1,97.7
9,COc1ccc(-c2coc3cc(O)ccc3c2=O)c(O)c1O,114
10,Oc1cc2c(cc1O)C1c3ccc(O)c(O)c3OCC1(O)C2 (configuration not stated),109
11,CC(=O)O[C@@H]1CC(=O)[C@@]2(C)C(CC(=O)[C@]3(C)C2CC[C@@]2(C)[C@H](c4ccoc4)OC(=O)C4OC423)C1(C)C (some centres not stated),92.3
12,CC[C@H](CCC(C)[C@H]1CCC2C3CCC4C[C@@H](O)CC[C@]4(C)C3CC[C@@]21C)C(C)C (some centres not stated),102
